For 18 compounds, outcome and AC50 results are on record in PubChem BioAssay (EPA / NIEHS).

Values joined by “and” are separate entries in the source; they are usually repeats but may differ in a detail not shown here. Equal entries are not always repeated. A structure can be active in one record and inactive in another. Active and inactive are the calls of the source. The calls were made as follows: active = hit-call score of the fitted dose curve at least 0.9, where 1 is the maximum; inactive = score below 0.9.

Assay [1] is described as follows: ATG_PXRE_CIS: Attagene CIS-FACTORIAL HepG2 Assay for human Pregnane X Receptor Element (PXRE) (AID 2282957). The settings on record: HepG2 Attagene CIS-FACTORIAL PXRE reporter, mRNA; actives raise or lower the signal. In short, it runs like this:
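Read-out: fluorescence of reporter-specific RT-PCR products resolved by capillary electrophoresis, fitted bidirectionally relative to DMSO. Human HepG2 liver cells carried transfected cis-promoter reporter units and were exposed to chemicals for 24 h.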

Assay [2] in a line: ATG_PPRE_CIS: Attagene CIS-FACTORIAL HepG2 Assay for human Peroxisome Proliferator-activated Response Element (PPRE) (AID 2282958). The settings on record: HepG2 PPRE cis-element reporter, Attagene transcription factor profiling; actives raise or lower the signal. In short, it runs like this: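 PPRE activity in HepG2: transient cis-reporter transfection, 24 h compound incubation, reporter mRNA by RT-PCR and CE fluorescence; gain/loss fitted against DMSO.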

Assay [3] can be described thus: ATG_RORE_CIS: Attagene CIS-FACTORIAL HepG2 Assay for human RAR-related Orphan Receptor Element (RORE) (AID 2282959). The settings on record: HepG2 Attagene cis-factorial RORE reporter, mRNA; actives raise or lower the signal. The procedure, abridged:
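A 24-hour exposure of transfected HepG2 hepatoma cells precedes RNA isolation and reporter RT-PCR. Labeled products are digested with HpaI and resolved by capillary electrophoresis, with gain or loss of signal scored relative to DMSO.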

The nature of assay [4]: ATG_Sox_CIS: Attagene CIS-FACTORIAL HepG2 Assay for human SRY-box transcription factor (SOX) (AID 2282960). The settings on record: HepG2 Attagene cis-factorial SOX reporter, mRNA; actives raise or lower the signal. In short, it runs like this:
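HepG2, cis reporter units, 24 h exposure. Reporter mRNA: RT-PCR → FAM labelling → HpaI → CE fluorescence. Bidirectional fit vs DMSO.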

In assay [5] the target is Transcription factor Sp1 (Homo sapiens) (UniProt P08047). Put plainly: ATG_Sp1_CIS: Attagene CIS-FACTORIAL HepG2 Assay for human Specificity Protein 1 (Sp1) (AID 2282961). The settings on record: HepG2 Sp1 cis-reporter transcription, actives raise or lower the signal. The procedure, abridged: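 Liver-derived HepG2 cells, cis-element reporter library, 24 h treatment; RNA isolated, cDNA amplified with reporter-specific primers, FAM-labeled fragments sized on capillary analyzer. DMSO baseline, bidirectional curve fit.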
Transcription factor Sp1 (Homo sapiens), sequence (P08047 whole entry, looked up, the tested form may be a part): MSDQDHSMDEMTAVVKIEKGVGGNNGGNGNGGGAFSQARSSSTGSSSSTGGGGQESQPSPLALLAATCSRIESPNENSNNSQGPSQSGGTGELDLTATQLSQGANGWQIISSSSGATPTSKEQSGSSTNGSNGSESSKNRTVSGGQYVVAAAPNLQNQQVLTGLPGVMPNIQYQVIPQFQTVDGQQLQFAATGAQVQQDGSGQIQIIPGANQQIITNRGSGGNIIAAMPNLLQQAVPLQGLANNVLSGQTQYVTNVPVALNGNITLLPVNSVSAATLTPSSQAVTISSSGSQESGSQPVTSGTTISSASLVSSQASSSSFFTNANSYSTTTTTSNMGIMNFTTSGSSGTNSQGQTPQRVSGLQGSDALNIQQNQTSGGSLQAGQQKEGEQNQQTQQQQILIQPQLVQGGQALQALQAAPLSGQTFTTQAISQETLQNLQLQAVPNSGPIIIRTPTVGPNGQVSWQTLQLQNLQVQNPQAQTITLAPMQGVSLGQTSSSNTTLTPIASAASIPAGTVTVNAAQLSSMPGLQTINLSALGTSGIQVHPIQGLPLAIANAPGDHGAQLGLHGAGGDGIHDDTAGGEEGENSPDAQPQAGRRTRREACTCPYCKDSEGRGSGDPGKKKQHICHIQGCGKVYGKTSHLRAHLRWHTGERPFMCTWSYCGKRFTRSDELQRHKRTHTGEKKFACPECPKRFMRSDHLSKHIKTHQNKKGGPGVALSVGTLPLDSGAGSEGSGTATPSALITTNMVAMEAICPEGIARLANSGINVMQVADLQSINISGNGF

Assay [6] is described as follows: ATG_SREBP_CIS: Attagene CIS-FACTORIAL HepG2 Assay for human Sterol Regulatory Element Binding (SREBP) (AID 2282962). The settings on record: HepG2 Attagene cis-factorial SREBP reporter, mRNA; actives raise or lower the signal. The procedure, abridged:
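Readout: fluorescent reporter-transcript peaks resolved by capillary electrophoresis after RT-PCR. Cells were human HepG2 carrying transfected cis-promoter reporter constructs, dosed for 24 h. Gain or loss of signal was fitted against DMSO controls.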

Assay [7] concerns the target Signal transducer and activator of transcription 3 (Homo sapiens) (UniProt P40763). Put plainly: ATG_STAT3_CIS: Attagene CIS-FACTORIAL HepG2 Assay for human Signal Transducer and Activator of Transcription 3 (STAT3) (AID 2282963). Particulars: HepG2, Attagene cis-factorial STAT3 reporter transcription; actives raise or lower the signal. The procedure, abridged:
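Fluorescence intensity of 6-FAM-labelled reporter fragments, separated by capillary electrophoresis after RT-PCR, gave the signal. Cells were HepG2 transfected with cis-element reporter units and treated 24 h; fitting was bidirectional relative to DMSO.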

Assay [8] in a line: ATG_TA_CIS: Attagene CIS-FACTORIAL HepG2 Assay for human TA Basal Promoter (AID 2282964). Particulars: HepG2 Attagene CIS-factorial TA basal promoter reporter; actives raise or lower the signal. In short, it runs like this: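 Transfected HepG2, 24 h compound exposure; RNA → RT-PCR → FAM primer extension → HpaI cut → CE fluorescence. Gain/loss-of-signal fitted against DMSO negative control. Background-control readout.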

The nature of assay [9]: ATG_TCF_b_cat_CIS: Attagene CIS-FACTORIAL HepG2 Assay for human T-Cell-Factor with beta-catenin (TCF/b-cat) (AID 2282965). Particulars: HepG2 TCF/beta-catenin cis-reporter transcription, actives raise or lower the signal. The procedure, abridged: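 HepG2 cells transiently transfected with cis-promoter-driven multiplexed reporter units; reporter mRNA measured 24 h after dosing by RT-PCR, FAM labelling, HpaI digestion and capillary electrophoresis. Bidirectional fitting relative to DMSO baseline.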

Signal transducer and activator of transcription 3 (Homo sapiens), sequence (P40763 whole entry, looked up, the tested form may be a part): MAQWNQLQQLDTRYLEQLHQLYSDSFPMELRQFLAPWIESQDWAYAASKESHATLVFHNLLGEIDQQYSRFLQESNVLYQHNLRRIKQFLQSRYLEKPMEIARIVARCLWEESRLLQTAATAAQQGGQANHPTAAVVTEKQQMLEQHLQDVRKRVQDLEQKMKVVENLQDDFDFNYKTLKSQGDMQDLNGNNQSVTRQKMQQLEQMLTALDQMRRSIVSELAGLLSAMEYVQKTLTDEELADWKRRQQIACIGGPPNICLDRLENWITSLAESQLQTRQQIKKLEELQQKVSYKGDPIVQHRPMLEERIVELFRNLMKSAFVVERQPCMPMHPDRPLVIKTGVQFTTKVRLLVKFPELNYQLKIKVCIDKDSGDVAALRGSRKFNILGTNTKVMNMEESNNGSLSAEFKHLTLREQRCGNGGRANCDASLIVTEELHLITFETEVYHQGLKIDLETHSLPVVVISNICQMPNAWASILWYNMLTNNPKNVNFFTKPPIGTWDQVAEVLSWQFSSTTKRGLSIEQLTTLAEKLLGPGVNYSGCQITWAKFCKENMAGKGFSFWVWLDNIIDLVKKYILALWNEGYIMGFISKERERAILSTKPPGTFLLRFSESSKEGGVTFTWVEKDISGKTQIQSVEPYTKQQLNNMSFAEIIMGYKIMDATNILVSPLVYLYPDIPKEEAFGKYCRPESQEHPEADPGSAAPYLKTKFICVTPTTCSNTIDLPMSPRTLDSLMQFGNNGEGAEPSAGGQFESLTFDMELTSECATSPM

As to `CCO[Si](C)(C)OCC`, the compound was classed as inactive in [1], in assay [2], in assay [3], in [4], in [5] and in assay [6]. For the same compound, the call in [7] was inactive.
Usually AC50 stands for the midpoint of the concentration-response curve, whichever way the signal moves. In the case of `CCC(C)c1ccccc1O` (centres undefined), the half-maximal activity concentration (AC50) was 27.4 µM (active) and 30.9 µM (active) in assay [1]; 164 µM (active) in assay [9]. Besides, the compound was called inactive in assay [2], in assay [3], in assay [4], in assay [5], in assay [6] and in assay [8]. Also, the compound was classed as inactive in assay [9].
In the case of `C/C=C/C(=O)C1=C(C)CCCC1(C)C`, the AC50 was 2.03 µM (active) in assay [1], 46.1 µM (active) in assay [4], 35.4 µM (active) in [5] and 44.9 µM (active) in assay [6]. The compound was classed as inactive in assay [2], in [3], in assay [7] and in [8].
In the case of `CN(CCO)S(=O)(=O)C(F)(F)C(F)(F)C(F)(F)C(F)(F)C(F)(F)C(F)(F)C(F)(F)C(F)(F)F`, the compound was called inactive in assay [1], in assay [2], in [3], in assay [4], in assay [5] and in assay [6]. The compound was classed as inactive in assay [8] and in assay [9].
As to `CCCCC(CC)C(=O)O` (centres undefined), the outcome in [1], in [2], in assay [3], in [4], in assay [5] and in [6] was inactive. The compound was called inactive in [7], in assay [8] and in assay [9].
Turning to `O=C1c2ccccc2C(=O)c2c(O)c(O)cc(O)c21`, in assay [1], the AC50 was 26.6 µM (active). Moreover, the result in [2], in [3], in assay [4], in assay [5], in assay [6] and in [7] was inactive. The compound was called inactive in assay [8] and in [9].
Regarding `Cc1ccc(N=Nc2c(O)ccc3ccccc23)c(C)c1`, in assay [1], the AC50 was 2.81 µM (active). Moreover, the compound was classed as inactive in [2], in assay [3], in [4], in assay [5], in assay [6] and in assay [8]. The outcome in assay [9] was inactive.
Consider `C=CC(C)(CCC=C(C)C)OC(C)=O` (centres undefined), for which, in assay [1], the AC50 is 22.8 µM (active). The call in [2], in assay [3], in assay [4], in assay [5], in [6] and in [7] was inactive. Also, the compound was called inactive in assay [8] and in assay [9].
Consider `OCCN1CN(CCO)CN(CCO)C1`, for which the results for the AC50 in assay [1], in assay [4] and in [5] were 30 µM (active), 150 µM (active) and 144 µM (active), respectively. In addition, the compound was called inactive in [2], in assay [3], in [6], in assay [7], in assay [8] and in assay [9].
Turning to `Cc1cncc(C)c1`, the compound was called inactive in assay [1], in assay [2], in [3], in [4], in [5] and in assay [6]. For the same compound, in assay [9], the compound was classed as inactive.
As to `O=C(O)c1cccc(C(=O)O)n1`, the call in assay [1], in assay [2], in [3], in assay [4], in [5] and in assay [6] was inactive. The compound was called inactive in assay [9].
As to `C[C@]12CC[C@@H]3c4ccc(O)cc4CC[C@H]3[C@@H]1CC[C@@H]2OC(=O)CCC1CCCC1`, the AC50 in assay [1] is 3.89 µM (active); in assay [2], 100 µM (active); in [4], 163 µM (active). For the same compound, the result in [3], in [5], in assay [6] and in [9] was inactive.
For the compound `O=C1OC2(c3ccccc31)c1cc(I)c(O)c(I)c1Oc1c2cc(I)c(O)c1I`, the half-maximal activity concentration (AC50) was 12.8 µM (active) and 4.37 µM (active) and 8.03 µM (active) in assay [1]; 34.5 µM (active) and 28.1 µM (active) in assay [3]. The compound was classed as inactive in assay [3], in assay [4], in assay [5], in assay [6] and in assay [7].
In the case of `CCCCCCCCC(C)=O`, the call in assay [1], in assay [2], in [3], in [4], in assay [5] and in assay [6] was inactive. Also, the result in assay [7], in assay [8] and in assay [9] was inactive.
For the compound `Cc1cc(Cc2cc(C)cc(C(C)(C)C)c2O)c(O)c(C(C)(C)C)c1`, the concentration at half-maximal activity (AC50) was 0.0497 µM (active) in assay [1], 153 µM (active) in [4], 93.6 µM (active) in assay [5] and 180 µM (active) in assay [9]. The call in assay [2], in assay [3], in [6] and in assay [8] was inactive.
With `CCOCCOCC`, the result in [1], in assay [2], in [3], in assay [4], in assay [5] and in assay [6] was inactive. The call in assay [7], in assay [8] and in [9] was inactive.
On to `Cc1[nH]nc2c1N=C(c1ccccc1Cl)c1cc([N+](=O)[O-])ccc1N2`, for which the AC50 in [1] was 3.76 µM (active); in assay [5], 0.357 µM (active); in assay [8], 0.288 µM (active). For the same compound, the compound was called inactive in [3], in [4], in assay [6] and in assay [7].
`C[C@]12CC[C@@H]3c4ccc(O)cc4CC[C@H]3[C@@H]1C[C@@H](O)[C@@H]2O`: the call in assay [1], in assay [2], in assay [3], in [4], in assay [5] and in [6] was inactive. Besides, in assay [7], the call was inactive.
